Values joined by “and” are separate entries in the source; they are usually repeats but may differ in a detail not shown here. Equal values may be shown once. Records with an inconclusive call do not appear. A structure can be active in one record and inactive in another. Active and inactive are the calls of the source. Unless noted, calls follow the shape of the dose curve; as a rule, active = well fitted curve in the direction sought with a large enough effect in the repeat runs; inconclusive = weak or mixed curves; inactive = no such curve, though single readings can be large; an effect the other way counts as inactive or inconclusive.

This note sets out measurements from PubChem BioAssay (Tox21).

Assay [1] is described as follows: qHTS assay to identify aromatase inhibitors - cell viability counter screen (AID 743084).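 Also: cells stimulated with testosterone during compound exposure; nearly all actives have a fitted effect of over 55% in size.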 Also: potency is read from the fitted curve at half-maximal effect.
Assay [2] addresses Aryl hydrocarbon receptor (Homo sapiens) (UniProt P35869). Kind of assay: qHTS assay to identify small molecule that activate the aryl hydrocarbon receptor (AhR) signaling pathway (AID 743085). Also: nearly all actives have a fitted effect of over 15% in size. Also: potency is read from the fitted curve at half-maximal effect.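 As to activation: HG2L7.5c1 human HepG2 liver cells with stably integrated DRE-driven firefly reporter; series mostly up to about 70 µM.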 The essentials:
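24 h compound exposure, 37C, HepG2-derived HG2L7.5c1 cells with DRE-responsive luciferase. Readouts: fluorescence viability, then luminescence at room temperature after 30 min.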

A short description of assay [3]: qHTS assay to identify small molecule that activate the aryl hydrocarbon receptor (AhR) signaling pathway - cell viability counter screen (AID 743086).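 Also: HepG2 liver cells carrying the AhR DRE luciferase reporter; series mostly up to about 70 µM; nearly all actives have a fitted effect of over 45% in size.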 The essentials:
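HepG2-AhR-luc (HG2L7.5c1) cells, 4000/well, were preincubated 5 h at 37C, exposed to compound in qHTS format for 24 hr at 37C, then given CellTiter-Fluor for 30 min; viability was read as fluorescence in the reporter wells.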

The target in assay [4] is Peroxisome proliferator-activated receptor gamma (Homo sapiens) (UniProt P37231). Nature of the assay: qHTS assay to identify small molecule agonists of the peroxisome proliferator-activated receptor gamma (PPARg) signaling pathway (AID 743094; active = well fitted activation curve with a large enough effect in the signal ratio in the repeat runs, not every such curve was filed as active; the % refers to the signal ratio). An outline of the steps: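 Fluorescence-based beta-lactamase readout in HEK293H PPARg UAS-bla cells after 17 h compound exposure (37C) and 1 h B/G FRET substrate incubation at room temperature.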
Chain of Peroxisome proliferator-activated receptor gamma (Homo sapiens) (P37231 whole entry, looked up): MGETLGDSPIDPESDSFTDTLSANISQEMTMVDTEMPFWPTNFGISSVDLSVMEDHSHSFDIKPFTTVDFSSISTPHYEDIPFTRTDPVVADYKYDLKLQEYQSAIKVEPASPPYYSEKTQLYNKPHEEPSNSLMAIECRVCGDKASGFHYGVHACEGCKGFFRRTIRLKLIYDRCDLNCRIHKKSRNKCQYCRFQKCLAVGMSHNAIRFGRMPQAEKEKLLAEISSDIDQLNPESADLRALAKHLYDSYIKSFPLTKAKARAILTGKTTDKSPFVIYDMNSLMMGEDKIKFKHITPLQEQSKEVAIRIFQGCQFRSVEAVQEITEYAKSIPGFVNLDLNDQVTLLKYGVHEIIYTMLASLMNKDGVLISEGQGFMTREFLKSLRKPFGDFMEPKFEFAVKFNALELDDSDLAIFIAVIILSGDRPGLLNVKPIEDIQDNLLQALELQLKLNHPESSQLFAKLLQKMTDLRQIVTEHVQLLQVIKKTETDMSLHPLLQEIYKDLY

Assay [5] has the same target. Kind of assay: qHTS assay to identify small molecule antagonists of the peroxisome proliferator-activated receptor gamma (PPARg) signaling pathway (AID 743191; calls by dose curve; also: nearly all actives have a fitted effect of over 30% in size; also: potency is read from the fitted curve at half-maximal effect). An outline of the steps: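 GeneBLAzer PPARg UAS-bla HEK293H cells carrying a UAS-driven beta-lactamase reporter were plated at 3000 cells/well, preincubated 5 h at 37C, then given compound for 17 h at 37C; LiveBLAzer B/G FRET substrate was read after 1 h at room temperature.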

Assay [6] can be described thus: qHTS assay for small molecule agonists of the antioxidant response element (ARE) signaling pathway - cell viability counter screen (AID 743203; calls by dose curve; also: nearly all actives have a fitted effect of over 55% in size; also: potency is read from the fitted curve at half-maximal effect). An outline of the steps: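 Parallel cytotoxicity read-out for the ARE-bla screen: HepG2 reporter cells, 16 hrs with compounds, then CellTiter-Glo luminescence.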
Assay [7] is described as follows: qHTS assay for small molecule activators of the heat shock response signaling pathway - cell viability counter screen (AID 743209). Also: nearly all actives have a fitted effect of over 50% in size. The essentials:
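To flag cytotoxic compounds, HSE-bla HeLa cells plated at 1500 cells/well were dosed for 5 h at 37 C, followed by the reporter FRET read and then CellTiter-Glo, with luminescence recorded 30 min after reagent addition.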

Assay [8] is described as follows: qHTS assay for small molecule activators of the heat shock response signaling pathway (AID 743210; active = well fitted activation curve with a large enough effect in the signal ratio in the repeat runs, with a control signal flat, not every such curve was filed as active; the % refers to the signal ratio; also: series mostly up to about 63 µM). The essentials: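 Heat shock element–beta-lactamase HeLa reporter cells; qHTS with compounds for 5 h at 37 C; detection by FRET substrate fluorescence after 2.5 h at RT.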
The nature of assay [9]: qHTS assay to identify small molecule agonists of the peroxisome proliferator-activated receptor delta (PPARd) signaling pathway - cell viability counter screen (AID 743211). Also: nearly all actives have a fitted effect of over 55% in size. An outline of the steps: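 Luminescent ATP viability assay (CellTiter-Glo, 30 min RT) in UAS-bla HEK293H cells carrying the PPAR delta reporter construct, 3000 cells/well, after a 17 h compound treatment at 37 C.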

Assay [10] addresses Peroxisome proliferator-activated receptor delta (Homo sapiens) (UniProt Q03181). Kind of assay: qHTS assay to identify small molecule agonists of the peroxisome proliferator-activated receptor delta (PPARd) signaling pathway (AID 743212; calls by dose curve). The essentials:
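Beta-lactamase reporter read by fluorescence (LiveBLAzer B/G FRET, 2 h, room temperature). Test agents, in DMSO, incubated at 37 C with PPARd-bla HEK293H cells.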

The nature of assay [11]: qHTS assay to identify small molecule antagonists of the peroxisome proliferator-activated receptor delta (PPARd) signaling pathway - cell viability counter screen (AID 743213). Also: nearly all actives have a fitted effect of over 50% in size. The essentials:
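CellTiter-Glo was added to PPARd-bla HEK293H wells following 17 h compound treatment in the presence of 300 nM L165041. Luminescence was recorded after 30 min at room temperature.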

For assay [12], the target named is Peroxisome proliferator-activated receptor delta (Homo sapiens) (UniProt Q03181). Kind of assay: qHTS assay to identify small molecule antagonists of the peroxisome proliferator-activated receptor delta (PPARd) signaling pathway (AID 743215; active = well fitted inhibition curve with a large enough effect in the signal ratio in the repeat runs, not every such curve was filed as active; the % refers to the signal ratio;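 also: cells stimulated with agonist L165041 at 300 nM final during compound exposure; series mostly up to about 62 µM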). An outline of the steps:
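Screen format: qHTS, antagonist mode. HEK293H PPARd-bla cells received compound and 300 nM L165041 (final), 17 h, 37 C. Beta-lactamase detected via FRET substrate fluorescence, 2 h, room temperature.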

Assay [13] can be described thus: qHTS assay to identify small molecule antagonists of the farnesoid-X-receptor (FXR) signaling pathway - cell viability counter screen (AID 743221; active = well fitted cell-killing curve with a large enough effect in the repeat runs, not every such curve was filed as active; also: nearly all actives have a fitted effect of over 50% in size). The essentials:
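In GeneBLAzer FXR-UAS-bla HEK 293T cells stimulated with 50 uM chenodeoxycholic acid (final), compounds acted for 16 h at 37 C. Viability was assessed afterwards by CellTiter-Glo luminescence.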

For assay [14], the target named is Vitamin D3 receptor (Homo sapiens) (UniProt P11473). Nature of the assay: qHTS assay to identify small molecule agonists of the vitamin D receptor (VDR) signaling pathway (AID 743222; calls by dose curve). An outline of the steps:
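Using LiveBLAzer B/G FRET detection, agonism was scored in VDR-bla cells exposed overnight (16 h, 37C) to DMSO-dissolved compounds; substrate incubation was 2 h at room temperature.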

Assay [15] shares this target. Nature of the assay: qHTS assay to identify small molecule antagonists of the vitamin D receptor (VDR) signaling pathway (AID 743223; active = well fitted inhibition curve with a large enough effect in the signal ratio in the repeat runs, not every such curve was filed as active; the % refers to the signal ratio). The essentials:
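Agonist 1alpha,25-dihydroxyvitamin D3 (3 nM in well) was added with each compound to VDR-bla cells preincubated 4 h. Cells stood 16 h at 37C, then FRET substrate 2 h at room temperature; fluorescence intensity recorded.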

Assay [16] is described as follows: qHTS assay for small molecule agonists of the antioxidant response element (ARE) signaling pathway (AID 743202; active = well fitted activation curve with a large enough effect in the signal ratio in the repeat runs, not every such curve was filed as active; the % refers to the signal ratio; also: potency is read from the fitted curve at half-maximal effect). An outline of the steps: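 Following a 16 h, 37 C exposure of reporter HepG2 cells (ARE-driven beta-lactamase, 2,000 cells/well) to compounds, FRET substrate was applied for 2 h at room temperature and fluorescence intensity recorded.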
The nature of assay [17]: qHTS assay to identify small molecule agonists of the farnesoid-X-receptor (FXR) signaling pathway - cell viability counter screen (AID 743218). Also: nearly all actives have a fitted effect of over 45% in size. An outline of the steps: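 Same-well cytotoxicity check on FXR-UAS-bla HEK 293T cells: 5 h attachment, 16 h compound at 37 C, CellTiter-Glo luminescence read at room temperature after 30 min.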
Assay [18] in a line: qHTS assay to identify small molecule antagonists of the peroxisome proliferator-activated receptor gamma (PPARg) signaling pathway - cell viability counter screen (AID 743194). Also: nearly all actives have a fitted effect of over 55% in size. An outline of the steps: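 PPARg-UAS-bla HEK293H cells were plated, rested 5 h at 37 C, then treated with compounds plus rosiglitazone (50 nM final) for 17 h at 37 C; viability was then read by CellTiter-Glo luminescence after 30 min at room temperature.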

Assay [19] addresses Bile acid receptor (Homo sapiens) (UniProt Q96RI1). Nature of the assay: qHTS assay to identify small molecule antagonists of the farnesoid-X-receptor (FXR) signaling pathway (AID 743217; active = well fitted inhibition curve with a large enough effect in the signal ratio in the repeat runs, not every such curve was filed as active; the % refers to the signal ratio). An outline of the steps:
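Quantitative HTS, beta-lactamase reporter format: FXR-UAS-bla HEK 293T cells co-treated 16 h at 37 °C with compounds and 50 uM final chenodeoxycholic acid, then read by B/G FRET fluorescence.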

The target is the same in assay [20]. Nature of the assay: qHTS assay to identify small molecule agonists of the farnesoid-X-receptor (FXR) signaling pathway (AID 743220; active = well fitted activation curve with a large enough effect in the signal ratio in the repeat runs, not every such curve was filed as active; the % refers to the signal ratio). The essentials: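 FXR-UAS-bla HEK 293T cells carrying a UAS-driven beta-lactamase reporter were plated for 5 h at 37C/5% CO2, then exposed to DMSO-dissolved Tox21 10K compounds for 16 h at 37C. A LiveBLAzer B/G FRET substrate was loaded for 2 h at room temperature before fluorescence reading.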

Chain of Vitamin D3 receptor (Homo sapiens) (P11473 whole entry, looked up): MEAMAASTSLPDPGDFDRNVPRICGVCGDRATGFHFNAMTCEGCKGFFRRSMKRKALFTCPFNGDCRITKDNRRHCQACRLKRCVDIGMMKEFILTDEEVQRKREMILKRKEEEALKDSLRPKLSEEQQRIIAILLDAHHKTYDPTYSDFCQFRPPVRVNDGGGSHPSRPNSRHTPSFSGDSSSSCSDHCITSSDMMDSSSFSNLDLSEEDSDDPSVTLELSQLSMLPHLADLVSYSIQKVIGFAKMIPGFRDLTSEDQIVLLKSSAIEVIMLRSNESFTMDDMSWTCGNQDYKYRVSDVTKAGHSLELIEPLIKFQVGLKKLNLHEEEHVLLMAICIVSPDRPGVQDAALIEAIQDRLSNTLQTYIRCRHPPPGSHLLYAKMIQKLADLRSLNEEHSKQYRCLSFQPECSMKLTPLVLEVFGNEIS
Chain of Bile acid receptor (Homo sapiens) (Q96RI1 whole entry, looked up): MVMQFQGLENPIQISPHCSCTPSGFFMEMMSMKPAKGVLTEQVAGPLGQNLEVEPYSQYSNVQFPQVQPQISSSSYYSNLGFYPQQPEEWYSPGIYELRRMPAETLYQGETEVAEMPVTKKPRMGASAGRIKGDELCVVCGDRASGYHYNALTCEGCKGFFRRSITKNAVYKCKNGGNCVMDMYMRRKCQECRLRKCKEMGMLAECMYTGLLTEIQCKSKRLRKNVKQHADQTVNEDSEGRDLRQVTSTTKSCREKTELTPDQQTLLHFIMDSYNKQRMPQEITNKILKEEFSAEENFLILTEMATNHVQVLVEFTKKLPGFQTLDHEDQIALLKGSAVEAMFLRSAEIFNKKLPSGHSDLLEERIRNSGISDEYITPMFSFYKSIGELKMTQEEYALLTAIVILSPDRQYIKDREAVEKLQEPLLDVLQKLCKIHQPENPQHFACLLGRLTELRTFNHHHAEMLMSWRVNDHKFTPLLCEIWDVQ
Chain of Aryl hydrocarbon receptor (Homo sapiens) (P35869 whole entry, looked up): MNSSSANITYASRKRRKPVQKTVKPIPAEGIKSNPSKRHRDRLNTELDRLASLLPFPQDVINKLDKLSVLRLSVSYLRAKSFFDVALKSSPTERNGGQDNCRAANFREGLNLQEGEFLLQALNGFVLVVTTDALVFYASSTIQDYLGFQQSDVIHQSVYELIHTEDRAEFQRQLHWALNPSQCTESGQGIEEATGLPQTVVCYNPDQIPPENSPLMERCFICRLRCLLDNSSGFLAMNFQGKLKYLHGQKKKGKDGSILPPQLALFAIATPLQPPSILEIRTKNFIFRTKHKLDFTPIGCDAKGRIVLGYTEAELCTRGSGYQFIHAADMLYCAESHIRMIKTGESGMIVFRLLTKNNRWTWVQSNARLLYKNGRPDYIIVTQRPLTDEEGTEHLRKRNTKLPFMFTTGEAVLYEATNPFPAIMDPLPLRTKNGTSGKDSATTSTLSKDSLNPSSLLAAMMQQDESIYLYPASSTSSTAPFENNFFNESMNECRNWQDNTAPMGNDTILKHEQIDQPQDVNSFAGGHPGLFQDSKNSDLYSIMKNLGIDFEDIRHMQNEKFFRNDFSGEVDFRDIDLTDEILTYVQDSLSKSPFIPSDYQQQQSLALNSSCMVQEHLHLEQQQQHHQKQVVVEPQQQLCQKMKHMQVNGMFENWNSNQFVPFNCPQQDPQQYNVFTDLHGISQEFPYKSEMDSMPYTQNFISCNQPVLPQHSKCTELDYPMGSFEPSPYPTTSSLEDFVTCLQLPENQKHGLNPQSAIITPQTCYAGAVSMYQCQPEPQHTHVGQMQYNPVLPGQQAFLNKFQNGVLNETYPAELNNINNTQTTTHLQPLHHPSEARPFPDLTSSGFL
Chain of Peroxisome proliferator-activated receptor delta (Homo sapiens) (Q03181 whole entry, looked up): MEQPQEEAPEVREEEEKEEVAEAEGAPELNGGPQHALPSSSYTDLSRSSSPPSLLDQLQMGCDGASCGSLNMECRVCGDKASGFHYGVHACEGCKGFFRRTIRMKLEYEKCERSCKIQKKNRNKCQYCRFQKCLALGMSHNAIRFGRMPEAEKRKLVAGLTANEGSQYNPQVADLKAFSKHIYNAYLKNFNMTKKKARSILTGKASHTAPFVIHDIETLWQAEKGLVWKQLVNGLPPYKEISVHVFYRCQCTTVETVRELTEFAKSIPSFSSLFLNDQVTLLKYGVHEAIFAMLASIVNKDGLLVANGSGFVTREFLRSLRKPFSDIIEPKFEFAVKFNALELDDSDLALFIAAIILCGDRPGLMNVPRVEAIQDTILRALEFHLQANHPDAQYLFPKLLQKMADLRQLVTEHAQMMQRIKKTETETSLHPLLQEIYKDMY

`Cc1ccc(C(=O)O)o1`: the Potency result in assay [1], in assay [2], in assay [3], in assay [5], in assay [6] and in [7] was “inactive” in each case. Also, the Potency result in assay [9], in [11], in assay [13], in assay [14] and in [15] was “inactive” in each case. For the same compound, the compound was called inactive in assay [4], in assay [8], in [10] and in assay [12].

In the case of `NS(=O)(=O)c1cc2c(cc1Cl)NC=NS2(=O)=O`, the Potency result in [1], in assay [2], in assay [3], in assay [5], in assay [16] and in [6] was “inactive” in each case. Moreover, the Potency entry in [7], in assay [9], in [11], in [17], in assay [13] and in assay [14] was “inactive” each time. Further, in assay [15], the Potency result was “inactive”. Also, the call in assay [4], in [8], in [10] and in assay [12] was inactive.

Take `Cc1cc(O)c2c(c1)C(=O)c1cc(O)cc(O)c1C2=O`: the Potency in assay [1] was 11.9 µM (active) and 24.3 µM (active); in assay [2], 5.97 µM (active) and 34.4 µM (active); in assay [16], 4.23 µM (active); in [6], 23.8 µM (active). In addition, the Potency result in [3], in assay [7], in assay [11] and in assay [13] was “inactive” throughout. Further, the compound was classed as inactive in [4].

With `CC1COc2ccccc2N1C(=O)C(Cl)Cl` (stereo not given), the Potency is 27.3 µM (active) in assay [1]; 17.2 µM (active) and inactive in [2]; 24.5 µM (active) in [5]; 19.3 µM (active) and 27.3 µM (active) in assay [16]. For the same compound, the Potency result in assay [3], in assay [18], in [6], in [7], in [9] and in assay [11] was “inactive” throughout. The Potency entry in assay [17], in [13] and in assay [14] was “inactive” in each case. In addition, the compound was classed as inactive in assay [8] and in assay [12].

For `NCCc1ccc(O)c(O)c1`, the Potency in [1] was 27.4 µM (active); in [16] it was 109 nM (active) and 376 nM (active). Besides, the Potency entry in [2], in assay [3], in assay [5], in [6], in assay [7] and in assay [9] was “inactive” each time. The Potency result in [11], in assay [17], in [13], in [14] and in assay [15] was “inactive” throughout. Moreover, the call in assay [4], in assay [19] and in assay [20] was inactive.

On to `O=C(c1ccc(O)cc1)c1ccc(O)cc1O`, for which the Potency result in assay [1], in [3], in [18], in assay [6], in assay [7] and in assay [9] was “inactive” throughout. In addition, the Potency entry in assay [11], in assay [17] and in [13] was “inactive” in each case. Moreover, the Potency in assay [2] was 24.3 µM (active). The result in assay [4], in assay [8], in assay [10], in assay [12], in assay [19] and in [20] was inactive.

As for `CCOC(=O)/C=C\C(=O)OCC`, the Potency entry in [1], in assay [2], in assay [3], in assay [5], in [16] and in [6] was “inactive” each time. The Potency result in assay [7], in [9], in assay [11], in [17], in assay [13] and in assay [14] was “inactive” each time. Besides, the Potency entry in assay [15] is “inactive”. Moreover, the result in assay [4], in [8], in [10] and in [12] was inactive.
